Our source for the seed-corrected z-score values is PubChem BioAssay AID1159506 (National Center for Advancing Translational Sciences (NCATS), 2015).

Over roughly 59,000 sequences, the read-out has its median near -0.00055; the lowest 2% begin near -2. This is one part of a sample in which the lowest values are shown more often than they occur.

A short description of the assay: Identification of proteins required for the processing of the EWS-FLI1 nascent transcript.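 Note: robust z of luciferase light less the median z of siRNAs with the same seed.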 To be noted: TC32 Ewing sarcoma NR0B1-luc vs CMV-luc (EWS-FLI1 target promoter against control promoter), 48 h; screened at 20 nM (by protocol). The gist of the method:
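Genome-wide siRNA screen (Ambion v4.1, three siRNAs per gene, 20 nM final, RNAiMax) in Ewing sarcoma TC32 cells carrying NR0B1-promoter or CMV-promoter luciferase; OneGlo luciferase read 48 h post-transfection. Data normalized, z-score-MAD transformed and seed-adjusted.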
Regarding UGAUGUUCAGCAUCUUCUC against UBTF, the seed-corrected z-score stood at -0.484.

Sequence UUACGAAUGACAUCCUUUG against CKAP5 returned a seed-corrected z-score of -2.84.

Sequence AAAGUAUAAUGGAUGUAUC against GNAI1 returned a seed-corrected z-score of -0.47.

On to UCUUCGUUGAGUGCAUCCC against SOCS2-AS1, for which the seed-corrected z-score is -0.904.

Turning to UCAGGGCACAGCUAUAAGG against CPAMD8, the seed-corrected z-score was 0.0569.

The sequence ACUGAGCUCAUUCUUGUCC against HSF1 displayed a seed-corrected z-score of -0.661.

Take UAGCUUCUCACAGACUUUC against KCTD8: the seed-corrected z-score was -2.45.

UAUCGCUCCUGACUAUUGC against PPP1R10 registered a seed-corrected z-score of -0.157.

For UCAGCUCCAACUGAAGGUC against ID1, the seed-corrected z-score is 0.724.

With UUUGGUUGAAGGGACCCUC against OR1J2, the seed-corrected z-score was 0.501.

AUCUGUCUGAGUGCAAAUC against HIPK1: the seed-corrected z-score was determined as -0.0595.

The sequence UGCUCUAGCACAGUGUUCC against CCDC87 displayed a seed-corrected z-score of -2.86.

With UCCCUUUUAAGCAACCUAC against APOC3, the seed-corrected z-score was found to be -0.83.

Consider GAUUUCUUCAGGUGCUCCU against PDLIM7, for which the seed-corrected z-score was found to be -0.372.

UACAGAUAAACGAUGAUGC against TMEM104 came in with a seed-corrected z-score of -0.0479.

UAUGCGACAAAGAAUGACU against OR4N3P: the seed-corrected z-score is 0.242.

With UAAGGGACAUCUAAGGAAC against MAML1, the seed-corrected z-score worked out at -1.38.

The sequence UGCUAGACAAUUCCACUUC against SLX4 yielded a seed-corrected z-score of -1.39.

UUAUGUAUCAUACAAAAGU against YPEL4 returned a seed-corrected z-score of 1.55.

UGAAUGACAUCCACUACCU against OR6K2 returned a seed-corrected z-score of 1.02.

Turning to AUGGUAGACACCUUAGUUC against RPL7P23, the seed-corrected z-score is -2.39.

Sequence UUAUACACGAGGAAGAUGU against TMEM169 came in with a seed-corrected z-score of -0.406.

Regarding UGAAUAAUACCUAUAAUCC against OR4F6, the seed-corrected z-score was found to be -0.573.

In the case of UUCAUACUGAAGAUUUUCC against ZNF157, the seed-corrected z-score was determined as -0.0023.

UCUGGAUGGAGGUUUGUUC against SLC38A10 yielded a seed-corrected z-score of 1.34.

For UGAGUUUCGAGAGCACAGU against MID1IP1, the seed-corrected z-score was -3.02.

As to UUUCGUUGGACUUACUUGG against SPP1, the seed-corrected z-score was -0.831.

As to AACUUUACCAGUCACACUC against SMNDC1, the seed-corrected z-score is -2.31.

The sequence UUCGUGCUGGGUUAUCUCG against COL24A1 registered a seed-corrected z-score of 0.737.

In turn, UCUAGAUACUUAAUGGUGC against LAMP2 gave a seed-corrected z-score of 0.192.

Turning to UAGAGGACCUUCAUGUUGU against THY1, the seed-corrected z-score is 0.624.

As to UUUAUAUCCAUAUCCUUUC against PPIC, the seed-corrected z-score turned out to be 0.0569.

Turning to UUUGGAGCAAGUAAUCCCU against ATP5SL, the seed-corrected z-score came out at 0.0327.

For UACGUGCCGAGUCAUCAGU against DOK4, the seed-corrected z-score was -2.12.

For UUCUUUCUCACGGUCACUC against LOC728445, the seed-corrected z-score was -0.746.

Turning to UGACUUGACUCCGAUCUGC against AP2A1, the seed-corrected z-score worked out at -0.384.

Sequence UCUCGAUGAAGUCAAACAG against COPG1 gave a seed-corrected z-score of -2.97.

For the sequence UACGAUGAUAGCCUUGACC against CNOT10, the seed-corrected z-score is -0.215.

Regarding AAGGCAUCCAAGAAGCUCC against KCNK6, the seed-corrected z-score came to 0.0975.

Consider UGUAUUUUAUGUCUCUCCC against PLAC8L1, for which the seed-corrected z-score is -0.115.

In turn, UCGAGUGUGAUGUCUCUUC against AGO3 registered a seed-corrected z-score of 0.413.

UAUCUUUUCCCAGUUGGAC against MSRB3: the seed-corrected z-score was -2.11.

Sequence UUCUUACACCUGACGAAGC against WNT5B gave a seed-corrected z-score of 0.217.

The sequence UAGCCAUUCUCGCUCAUGC against AZU1 showed a seed-corrected z-score of 0.88.

For AACUCUUCUAUGUCGAAUG against ZNF551, the seed-corrected z-score was -0.267.

As to UAGUUGUCGAUGUAAACUC against MUC2, the seed-corrected z-score is -2.67.

For the sequence UUAGCUGCUCGGUAACUGG against EPB41, the seed-corrected z-score is -2.39.

The sequence UUUAGUUCCUGAUCGAAAG against ZNF800 had a seed-corrected z-score of 1.28.

With UUGUUUGCAGGUUCUACUU against DDX19B, the seed-corrected z-score is -0.121.

In the case of AAACUGACAAGUAGACUGG against ANKRD27, the seed-corrected z-score stood at -0.601.

With AAGUCUGCGAUUAAAGCUG against DTNBP1, the seed-corrected z-score was -2.27.

Consider UUGUUGGACAGUUGAAUCG against SEC62, for which the seed-corrected z-score was 0.834.

Turning to AGACCUUAUACAGAGCUGC against CAPG, the seed-corrected z-score is 0.432.

Consider UACGUUUGCUUUGCGCUCG against NR0B1, for which the seed-corrected z-score is -0.672.

In turn, UCUUGUAGCGGAAAAGGCC against DUSP2 displayed a seed-corrected z-score of 0.0146.

With UCUCAGGACUUAUAGCUGG against CEACAM3, the seed-corrected z-score is 0.106.

AUGCGGUUCAGGAACUUGG against SBNO2 gave a seed-corrected z-score of -2.46.

Take AAAAUAAUCGAUGUGAUUU against FOXI3: the seed-corrected z-score came to -0.41.

As for UAGCCGACAAAACAACAUC against HEATR1, the seed-corrected z-score is -0.424.

In the case of UCAGCGAACAUGUCCAGGG against CD2BP2, the seed-corrected z-score was 0.587.

In the case of AAACUUGUCAUCAGCACGC against MUC13, the seed-corrected z-score was determined as 0.662.

Sequence UCUCGUAUGAUAUAAUCUC against HCN1 gave a seed-corrected z-score of 0.749.

In turn, AUAGUUGCAGGAAACUUCU against LOC441907 yielded a seed-corrected z-score of -2.67.

Consider AUGAUGUUCCUUGAAGUUC against DHRS2, for which the seed-corrected z-score came to -0.594.

In turn, UUCAUUGCGAUUAGCCUGC against ANXA13 registered a seed-corrected z-score of -0.522.

In turn, UUCCGUAAGACUGACACUC against REG4 came in with a seed-corrected z-score of -15.5.
